Counter-ions that a name gives are not always drawn.
System: 4T1
Assay: % inhibition of 4T1 cell number vs DMSO control; higher = stronger growth inhibition
Conditions: 1 µM, 3 days
Method in brief: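 4T1-H2B-GFP mouse breast cancer cells (3000 per well, 2% FBS medium) were seeded in 96-well imaging plates on plastic, denuded lung or mCAF1 fibroblast-derived matrix, Matrigel (15 μg/mL) or 0.2% gelatin; edge wells were left unused. After 16 h, kinase inhibitors were added at 1 μM final for 3 days. Plates were formalin-fixed, DAPI-stained and imaged on an INCell Analyzer 2200, and GFP-positive nuclei were counted. Percent inhibition of cell number was calculated relative to DMSO control.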

[1] = substrate: lung fibroblast-derived matrix
[2] = substrate: mCAF1 fibroblast-derived matrix

| SMILES | % inhibition of 4T1 cell number (substrate: Matrigel) [%] | % inhibition of 4T1 cell number (substrate: gelatin) [%] | % inhibition of 4T1 cell number [1] [%] | % inhibition of 4T1 cell number [2] [%] | % inhibition of 4T1 cell number (substrate: plastic) [%] |
| --- | --- | --- | --- | --- | --- |
| CC[C@H](CO)Nc1nc(NCc2ccc(-c3ccccn3)cc2)c2ncn(C(C)C)c2n1 [CR8, (R)-Isomer] | 99.5 | 98.7 | -11.2 | 96 | 96.7 |
| c1ccc(-c2cnc(Nc3ccc(OCCN4CCCC4)cc3)s2)cc1 [Flt-3 Inhibitor III] | 95.2 | 88.5 | 5.06 | 65.3 | 72.6 |
| Brc1c(Br)c(Br)c2n[nH]nc2c1Br [Casein Kinase II Inhibitor I] | 49.8 | 40.2 | 1.56 | -30.6 | 39.4 |
| CCC(CO)Nc1nc(NCc2ccccc2)c2ncn(C(C)C)c2n1 [Roscovitine, (S)-Isomer] | -4.8 | 59.2 | 1.55 | 29.4 | -6.54 |
| Cc1ccc(S(=O)(=O)/C=C/C#N)cc1 | 18.5 | 38.2 | -8.23 | -0.662 | 5.77 |
| O=C1Cc2c([nH]c3ccc([N+](=O)[O-])cc23)-c2ccccc2N1 [Alsterpaullone] | 61.5 | 45.2 | -3.92 | -0.808 | 56.1 |
| COc1cc2c(cc1OC)-c1[nH]nc(Nc3cccc(F)c3)c1C2 [PDGF Receptor Tyrosine Kinase Inhibitor IV] | 94.6 | 84.5 | -13.5 | 89.7 | 74.7 |
| CCCOc1ccc(/C=C2/SC(=O)NC2=O)cc1 [PIM1/2 Kinase Inhibitor VI] | 16.2 | 22.9 | 2.3 | -16.9 | -1.33 |
| CC[C@H](CO)Nc1nc(NCc2ccccc2O)c2ncn(C(C)C)c2n1 [Olomoucine II] | 13.3 | 23.4 | 19.8 | 13.3 | 23.7 |
| CCOC(=O)c1c(C)[nH]c(/C=C2\C(=O)Nc3ccccc32)c1C [VEGF Receptor 2 Kinase Inhibitor I] | 21.5 | -34.8 | -12.5 | -29.2 | 16.8 |
| COc1cc2ncnc(Nc3ccc(Cl)cc3Cl)c2cc1OC [Ste11 MAPKKK Activation Inhibitor] | 42 | 66.8 | 0.704 | -27.6 | 36.1 |
| O=C(c1ccc(Nc2nccc(-c3cc4ccccc4s3)n2)cc1)N1CCC(N2CCCC2)CC1 [IKK Inhibitor VII] | 81.6 | 55.4 | -10 | 52.9 | -20.6 |
| COc1ccc(-c2cnc3c(-c4ccsc4)cnn3c2)cc1 [VEGF Receptor 2 Kinase Inhibitor IV] | 8.54 | 30.6 | -18.1 | 5.85 | -14.5 |
| O=c1cc(N2CCOCC2)oc2c1ccc1ccccc12 [DNA-PK Inhibitor II] | 9.66 | -23.4 | 34.1 | -9.82 | -13 |
| Nc1[nH]nc2nnc(-c3c(-c4ccccc4)nn4ccccc34)cc12 | -37.8 | -5.47 | -14.3 | 1.41 | -58.3 |
| O=S(=O)(c1cccc2cnccc12)N1CCCNCC1 [HA 1077, Dihydrochloride] | 25.3 | 21.7 | -23.5 | 4.22 | 21.9 |
| O=C1c2ccccc2-c2nc3nnnn3nc21 [PDK1/Akt/Flt Dual Pathway Inhibitor] | 99 | 97.3 | -19.8 | 95.4 | 97 |
| N#CCCc1ccc2c(c1)-c1[nH]c3ccc([N+](=O)[O-])cc3c1CC(=O)N2 [Alsterpaullone, 2-Cyanoethyl] | 55.6 | 51.8 | -1.58 | 45.1 | 72.9 |
| O=C1NC(=O)c2c1c1c3ccccc3[nH]c1n1cncc21 [Isogranulatimide] | -41.6 | -25.6 | -7.38 | 9.11 | -78.2 |
| COc1cc2ncnc(N3CCN(C(=O)Nc4ccc(Oc5ccccc5)cc4)CC3)c2cc1OC [PDGF Receptor Tyrosine Kinase Inhibitor III] | -4.76 | -15.1 | -1.37 | 49.3 | -34.7 |
| CCCC(=O)Oc1ccc2[nH]c(C(=O)c3cc4ccccc4[nH]3)cc2c1 [PDGF Receptor Tyrosine Kinase Inhibitor II] | -18.7 | -112 | -6.16 | 1.3 | -70.2 |
| COc1cc2ncnc(Nc3cccc(Cl)c3)c2cc1OC | 19.4 | -16.6 | -4.35 | 6.77 | 36 |
| Cc1cc2ncc(-c3ccccc3)nc2cc1C | 1.93 | 65.9 | -4.16 | 30.3 | 45.2 |
| O=C(Nc1cccc(Nc2nccc(Nc3cccc(C(F)(F)F)c3)n2)c1)C1CC1 [Aurora Kinase Inhibitor III] | 54.8 | 74.5 | 97.8 | 15 | 63.6 |
| COc1ccc(OC)c2c(=S)c3ccccc3[nH]c12 | -8.48 | -7.36 | -13.6 | 4.29 | -67 |
| O=C(Nc1ccc(Cl)cc1)c1ccccc1NCc1ccncc1 [VEGF Receptor Tyrosine Kinase Inhibitor II] | 28.8 | -12.3 | 79.7 | 0.43 | 17.2 |
| Cc1ccc(NC2=CC(=O)c3sc(C)nc3C2=O)cc1 [Cdk4 Inhibitor III] | -14.1 | 30.5 | 99.5 | 12.4 | -21.1 |

| SMILES | % inhibition of 4T1 cell number (substrate: Matrigel) [%] | % inhibition of 4T1 cell number (substrate: gelatin) [%] | % inhibition of 4T1 cell number [1] [%] | % inhibition of 4T1 cell number [2] [%] | % inhibition of 4T1 cell number (substrate: plastic) [%] |
| --- | --- | --- | --- | --- | --- |
| O=C(Nc1cc(C(F)(F)F)cc(C(F)(F)F)c1)c1cc(Cl)ccc1O [IKK-2 Inhibitor V] | 91.1 | 90.6 | 80.7 | 82.9 | 94.5 |
| NC(=O)Nc1sc(-c2ccccc2)cc1C(N)=O [IKK-2 Inhibitor VI] | -32 | -1.17 | -16 | 28.5 | -60 |
| COc1cc2ncnc(Nc3ccc(Oc4ccccc4)cc3)c2cc1OC [Src Kinase Inhibitor I] | -19.5 | -6.86 | -13.5 | 32.6 | -35.4 |
| Nc1ncnc2c1c(I)cn2[C@@H]1O[C@H](CO)[C@@H](O)[C@H]1O [5-Iodotubercidin] | 15.7 | 59.3 | 7.74 | 34.1 | 24.1 |
| NC(=O)Nc1cc(-c2ccccc2)sc1C(N)=O [IKK-2 Inhibitor XI] | 48 | 55 | 2.01 | 19.8 | 28.6 |
| COc1cccc(-c2cc(=O)c3ccccc3o2)c1N | -3.15 | -1.31 | -10.2 | 25.7 | -41.4 |
| N#C/C(=C(/N)Sc1ccccc1N)c1cccc(C(O)c2ccncc2)c1 (stereo not given) [MEK Inhibitor I] | -42.3 | 30.7 | 50.2 | 40.9 | -71.7 |
| CC(C)(C)c1nc2c3cc[nH]c(=O)c3c3cc(F)ccc3c2[nH]1 [JAK Inhibitor I] | -23.5 | -101 | -5.54 | 20.7 | -71.6 |
| O=C1c2ccccc2-c2n[nH]c3cccc1c23 [JNK Inhibitor II] | -51.1 | -11.8 | -2.64 | 27.7 | -62.6 |
| CC[C@H](CO)Nc1nc(NCc2ccccc2)c2ncn(C(C)C)c2n1 [Roscovitine] | -1.22 | 53.1 | -2.74 | 3.56 | -18.8 |
| Nc1n[nH]c(N)c1N=Nc1ccc(O)cc1 [Cdk9 Inhibitor II] | 11 | 10.5 | -8.89 | -4.98 | 12 |
| O=S(=O)(c1cccc2c(I)cccc12)N1CCCNCC1 [ML-7, Hydrochloride] | 23 | 24.2 | -1.62 | 33.6 | -7.72 |
| CC(=O)O/N=C1/C(c2c(O)[nH]c3cc(Br)ccc23)=Nc2ccccc21 [GSK-3 Inhibitor X] | -22.6 | 52.7 | -8.8 | 59.3 | 58.1 |
| CN(C)CCCn1cc(C2=C(c3c[nH]c4ccccc34)C(=O)NC2=O)c2ccccc21 [Bisindolylmaleimide I] | 46.6 | 41.5 | -13.3 | 13.1 | 57.2 |
| COc1ccc(Cl)cc1NC(=O)Nc1cc(C)nc2ccccc12 [IGF-1R Inhibitor II] | -4.34 | -99 | -3.14 | -1.23 | -44.3 |
| CC[C@@H](CO)Nc1nc(NCc2ccc(-c3ccccn3)cc2)c2ncn(C(C)C)c2n1 [CR8, (S)-Isomer] | 99.4 | 98.9 | 60.2 | 95.8 | 96.5 |
| O=Nc1c(-c2c(O)[nH]c3cc(Br)ccc23)[nH]c2ccccc12 [GSK-3 Inhibitor IX] | -37.5 | -7.89 | -2.79 | 55.1 | 42.2 |
| Oc1cccc(-c2nc(N3CCOCC3)c3oc4ncccc4c3n2)c1 | 22.6 | 4.53 | -18.2 | 70.3 | -7.68 |
| O=C1NC(=O)/C(=C/c2ccc3c(c2)OC(F)(F)O3)S1 [PI 3-Kg Inhibitor II] | 27.2 | 11.1 | 39.7 | 5.87 | 37.8 |
| N#CC(c1ccnc(NCCc2cccnc2)n1)c1nc2ccccc2s1 (stereo not given) [JNK Inhibitor V] | -8.79 | 6.99 | -8.74 | 52.2 | 8.02 |
| Oc1ccc(-c2nc(-c3ccc(F)cc3)c(-c3ccncc3)[nH]2)cc1 | 19.2 | 56 | -2.55 | 38.9 | 30.1 |
| CCN(CC)CCNC(=O)c1c(C)[nH]c(/C=C2\C(=O)Nc3ccc(Cl)cc32)c1C | 62.3 | 70 | -10.6 | 52.4 | 74.3 |
| COc1nccc(-c2c(-c3ccc(F)cc3)ncn2C2CCC(O)CC2)n1 (stereo not given) | 46.2 | 34.2 | -8.71 | -18.3 | 19.8 |
| Cn1nc2c3c(cccc31)C(=O)c1ccccc1-2 [JNK Inhibitor, Negative Control] | -37.2 | -36.9 | 0.304 | 24.3 | -59.1 |
| Cn1cnc2cc3c(Nc4cccc(Br)c4)ncnc3cc21 | 5.46 | -49.9 | -0.216 | -36.5 | -21.9 |
| O=C1NC(=O)C(c2cn(CCCO)c3ncccc23)=C1c1cnccn1 [GSK-3b Inhibitor XI] | 26.7 | 30.4 | 0.393 | 15.6 | 44.6 |
| CN1C(=O)C(c2c[nH]c3ccccc23)=C(c2c[nH]c3ccccc23)C1=O [Bisindolylmaleimide V] | 82.1 | 67 | -9.51 | -40.4 | 50.7 |

Reference: the supplement of paper PMC8269313
